# In PubChem BioAssay AID623868 (Vanderbilt High Throughput Screening Facility, 2012):
# In all, about 2,100 compounds went through this assay and about 760 (36%) were called active. These entries were drawn from the full list. A number with no mark means an inactive call.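 Rule for the calls: active = thallium-flux fluorescence traces judged by eye to show enhanced or reduced glutamate response, manual score 1 or -1, so both directions (some results past the limit were not filed as active); inactive = the rest, including fluorescent or raised-baseline compounds.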
# Experiment: non-GIRK thallium flux modulation in mGlu8 cells, confirmation, counter-screen for GIRK activator project, cell-based, HEK-293 rmGlu8, no GIRK (AID 623868);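 note: extra codes mark interference with 3 for fluorescent and 4 for baseline rise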
# Settings: thallium flux fluorescence, at 10 µM, actives lie on both sides, codes: 1 enhancer, -1 blocker, 0 none, thallium stimulus containing EC20 glutamate
row,SMILES,manual score
1,OC(CN1C2=NCCCN2c2ccccc21)c1ccc(Br)cc1 (stereo unspecified),0
2,O=C(/C=C/c1cccs1)NC(=S)NNC(=O)Cc1cccs1,1 (active)
3,COc1ccccc1NC(=O)COc1ccc(C(F)(F)F)cc1[N+](=O)[O-],0
4,COC(=O)c1ccc(Cl)c(NC(=O)CN2CCN(C)CC2)c1,0
5,O=C(O)c1ccccc1C(=O)Nc1ccc(-c2csc(-c3ccccc3)n2)cc1,0
6,COc1cccc(NC(=O)Cn2cc3c(n2)CCCCC3)c1,0
7,CC(=O)Nc1ccc(C(=O)CSc2nc3ccc(C)cc3[nH]2)cc1,0
8,Cc1cccc(N2CCN(C(=O)c3ccc(Cl)c(S(=O)(=O)N4CCc5ccccc5C4)c3)CC2)c1C,0
9,CC1(C)NC(=O)NC2(C)NC(=O)NC(C)(C)C12 (stereo unspecified),0
10,FC(F)(F)c1cnc(NNC(=S)Nc2ccccc2Cl)c(Cl)c1,1 (active)
11,CCn1c(SCC(=O)Nc2oc(-c3ccccc3)c(-c3ccccc3)c2C#N)nnc1-c1ccco1,0
12,CCOC(=O)CSc1cc(CSc2ccccc2)nc(-c2ccccc2)n1,0
13,CCOC(=O)c1ccc(NC(=S)NC2CCCC2)cc1,0
14,COC(=O)c1c(NC(=S)NC(=O)c2ccco2)sc2c1CCCC2,0
15,S=C(Nc1ccc(Oc2ccccc2)cc1)NC1CCCC1,0
16,CCN(CC)C(=O)CSc1ncnc2sc(-c3ccccc3)cc12,0.5
17,C=CCNC(=O)NC(=S)c1ccccc1,1 (active)
18,CCCN(CCC)C(=S)NC(=O)c1ccc(Cl)cc1Cl,1 (active)
19,Cc1ccnc(NC(=S)NC(=O)/C=C/c2ccco2)c1,0
20,Cc1cc(C)c(NC(=O)c2ccc(S(=O)(=O)N(C)C)cc2)c(C)n1,0
21,CCOC(=O)c1c(C)n(C)c2ccc(O)c(CN3CCC(C)CC3)c12,0
22,CN(C)CCNC(=O)c1ccc2c(c1)N(Cc1ccc(F)cc1)CCS2,0

row,SMILES,manual score
1,COc1cc(-c2nnc(CSc3nc4ccccc4s3)o2)cc(OC)c1OC,0
2,C/C(=N\NC(=O)c1ccc(Cl)cc1)c1ccc(Br)s1,1 (active)
3,O=C(CNC(=S)NC(=O)c1ccco1)c1ccccc1,1 (active)
4,O=C(N/N=C1/C(=O)c2cccc3cccc1c23)c1ccc(Cl)cc1,1 (active)
5,Cc1ccc(Nc2cc(C)nn2-c2nc(C)cc(=O)[nH]2)cc1,1 (active)
6,COc1ccc(CNC(=O)CSCc2ccccc2Cl)cc1,-0.5
7,COc1ccc2c(c1)C(C)=CC(C)(C)N2C(=O)CNCc1ccc2c(c1)OCO2,0
8,O=C(NC(=S)Nc1ccccc1N1CCCCC1)c1ccco1,0
9,Cc1cc(C(=O)CSc2nnc(-c3ccncc3)n2-c2ccccc2)c(C)n1C,0
10,Cc1c(C#N)c2ncn(CC#N)c(=O)c2n1-c1ccccc1,0
11,COc1ccc(Nc2nc(-c3cccc([N+](=O)[O-])c3)nc3ccccc23)cc1,0
12,Cc1cc(C=C2C(=O)c3ccccc3C2=O)c(C)n1-c1ccccc1,3
13,CCCCN(CCCC)C(=O)CSc1nnc2n(C)c(=O)c3c4c(sc3n12)CCCC4,-1 (active)
14,CCOc1ccccc1Cn1c(=O)oc2ccc(C)cc21,0
15,O=C(Nc1nnc(-c2ccc3c(c2)CCCC3)o1)c1ccc(Cl)cc1Cl,1 (active)
16,COc1ccc(C(=O)Nc2ccccc2)cc1S(=O)(=O)Nc1cc(C)on1,0
17,CC(Cc1cccs1)NC(=O)Nc1ccc(Cl)cc1 (stereo unspecified),0
18,CCCCCCc1cc2cc(-c3nnc(-c4cc(OC)c(OC)c(OC)c4)o3)c(=O)oc2cc1O,3
19,COc1cc2c(C(=O)N3CCN(C4CCCCC4)CC3)cn(CC(C)C)c(=O)c2cc1OC,0
20,Cc1cccc(NC(=S)NC(=O)c2cccs2)n1,1 (active)
21,CCc1ccc2c(c1)C1(NN=C(c3cccc4ccccc34)S1)C(=O)N2 (stereo unspecified),0
22,COc1ccc(S(=O)(=O)N(CCc2ccccc2)CC(=O)O)cc1,0

row,SMILES,manual score
1,NC(=O)CSc1ncnc2c1cnn2Cc1ccccc1,0
2,CCOc1ccccc1C(=O)N1c2ccccc2Sc2ccccc21,0
3,CCCCOc1ccccc1C1C(C(=O)OC)=C(C)N(C)C(C)=C1C(=O)OC,0
4,CCOC(=O)CSc1nc2c(sc3ccccc32)c(=O)n1CCCN1CCOCC1,0
5,COC(=O)c1ccccc1NC(=S)NC(=O)c1ccc(C)cc1,1 (active)
6,C#CC(CO)N(CCN(Cc1ccccc1)C(C#C)CO)Cc1ccccc1 (stereo unspecified),0
7,CCCc1ccc(OCC(=O)NNC(=S)NC(=O)c2ccco2)cc1,1 (active)
8,CCc1cc(C(=O)NNC(=S)Nc2cccc(C)c2)cs1,1 (active)
9,NC(=O)c1noc(C(=O)N(CC(=O)NC2CCCC2)Cc2ccc3c(c2)OCO3)c1N,0
10,Cc1sc2nc(C3CC3)nc(SCC(=O)N3CC(=O)Nc4ccccc43)c2c1C,1 (active)
11,CC1(C)CC(=S)Nc2ccccc2S1,1 (active)
12,O=C(NCc1ccccc1)c1ccc2c(=O)n(CCCN3CCCC3=O)c(=S)[nH]c2c1,0
13,Cc1ccc(C(=O)NNC(=S)Nc2cccc3ccccc23)s1,1 (active)
14,CCCOc1ccc(C(=O)NNC(=S)NC(=O)CC)cc1,1 (active)
15,O=C(Nc1ccccc1C(=O)N/N=C/c1ccco1)c1ccccc1,1 (active)
16,COc1ccc(-c2nnc(NC(=O)c3ccc(S(=O)(=O)N4CCCc5ccccc54)cc3)o2)cc1,1 (active)
17,O=C(c1ccco1)N1CCN(c2ncnc3scc(-c4cccs4)c23)CC1,0
18,Cc1ccc(N(C(=O)CCC(=O)Nc2cc(C)on2)C(C(=O)NC2CCCC2)c2cccs2)cc1 (stereo unspecified),0
19,Cc1ccc(OCC(O)Cn2c(=N)n(CCN3CCCCC3)c3ccccc32)cc1 (stereo unspecified),0
20,CCc1nnc(NC(=O)CSc2nnc(C3CCCCC3)n2-c2cccc(Cl)c2)s1,-0.5
21,C=C(C)CNC(=S)N/N=C1\CCCCc2ccccc21,0
22,S=C1NC2=C(CCCC2)C2(CCCCC2)N1,0

row,SMILES,manual score
1,O=C(NC(=S)NCCC1=CCCCC1)c1cncc(Br)c1,1 (active)
2,Cc1c(C#N)c2ccccc2n1CC(=O)O,0
3,Cc1ccc(/C=N/n2c(COc3ccccc3)n[nH]c2=S)s1,1 (active)
4,O=C(NCCSCc1ccco1)Nc1cccc(Cl)c1,0
5,O=c1c2cc(N3CCOCC3)ccc2[nH]c(=S)n1Cc1ccc(Cl)cc1,0
6,CCOC(=O)c1cnc(SCC(=O)Nc2nc(C)c(C)s2)nc1N,0
7,COc1ccc(-n2c(=S)[nH]c3ccccc32)cc1,1 (active)
8,S=C(Nc1ccc(Cl)cc1)c1nc2ccccc2[nH]1,1 (active)
9,COC(=O)c1ccc(C(=O)OC)c(NC(=O)CSc2nc(-c3ccco3)cc(C(F)(F)F)n2)c1,0
10,C=CCn1c(=S)[nH]c2sc3c(c2c1=O)CCC3,1 (active)
11,COC(=O)COn1c(SC(C)C)nc2ccccc2c1=O,0
12,CCc1nnc(NC(=O)CSc2nnc(-c3c[nH]c4ccccc34)n2CC)s1,0
13,CCCCC(=O)N1CCCC(c2nc3c(nnn3Cc3cc(C)ccc3C)c(=O)[nH]2)C1 (stereo unspecified),0
14,Cc1cccc(S(=O)(=O)NC(Cc2c[nH]c3ccccc23)C(=O)O)c1 (stereo unspecified),0
15,O=C(Nc1nnc(-c2ccc3c(c2)CCCC3)o1)c1ccccc1Cl,1 (active)
16,CCOC(=O)C(C)Sc1nc2c(cnn2-c2ccc(C)cc2)c(=O)[nH]1 (stereo unspecified),0
17,CC(=O)c1sc(NC(=O)c2cc(-c3ccccc3)nn2-c2ccccc2)nc1C,0
18,COC(=O)[C@H]1CCCN1C(=O)Nc1cccc(Oc2c(F)c(F)c(F)c(F)c2F)c1,0
19,CCNc1ccc2noc3c2c1C(=O)c1ccccc1-3,0
20,Cc1ccc(-n2nnnc2-c2nc3ccccc3s2)cc1,0
21,O=c1c2ccccc2[nH]c(=S)n1C1CCCCC1,1 (active)
22,CC(C)C(=O)Nc1ccccc1N1CCN(C(=O)c2ccccc2)CC1,-1 (active)

row,SMILES,manual score
1,Cc1ccc(/C=C/C(=O)c2ccccc(=O)c2O)cc1C,1 (active)
2,COc1cc(/C=C(/C#N)c2ccc(F)cc2)ccc1OCc1ccc(C(=O)O)o1,-1 (active)
3,S=C(NN=C(C1CC1)C1CC1)Nc1ccccc1,0
4,O=C1OC2(CCCCC2)OC(=O)C1=CNc1nc2ccccc2s1,1 (active)
5,CCOC(=O)c1ccc(NC(=O)Nc2ccc(OC)c(OC)c2)cc1,0
6,CCCOc1cccc(-c2cc(-c3n[nH]c(=S)n3CC)c3ccccc3n2)c1,1 (active)
7,COc1ccc2nc3oc(C(=O)Nc4ccc(OC)c(OC)c4)cc3cc2c1,0
8,CC(C)c1nc(=S)n(-c2ccccc2)[nH]1,1 (active)
9,CN1C=CC2=C(C#N)C(N)C(C#N)(C#N)[C@H](c3ccccc3)[C@H]2C1 (stereo partly specified),3
10,CCCCn1c(SCC(=O)/C(C#N)=C(\C)N)nc2ccccc2c1=O,1 (active)
11,COc1ccc(/C=C/c2nc3sc4c(c3c(=O)o2)CCC4)cc1,3
12,CCc1sc(NC(=O)CN2CCOCC2)nc1-c1ccccc1,-1 (active)
13,CC(C)CCn1c(CN2CCN(Cc3ccccc3)CC2)nc2c1c(=O)[nH]c(=O)n2C,0
14,CCCc1cc(-c2n[nH]c(=S)n2Cc2ccccc2)cs1,1 (active)
15,O=C(Nn1cnnc1)c1cc2cc(Br)ccc2oc1=O,0
16,CC(C)CNC(=S)NC(=O)c1ccc(F)cc1,1 (active)
17,CCOC(=O)Cn1c(=N)n(Cc2ccccc2F)c2ccccc21,0
18,O=C(CN1C(=O)c2cccc3cccc(c23)C1=O)N1CCN(c2ccccn2)CC1,3
